From PubChem BioAssay (Tox21)
Values joined by “and” are separate entries in the source; they are usually repeats but may differ in a detail not shown here. Equal values may be shown once. Results filed as inconclusive are left out. Active and inactive are the calls of the source. Unless noted, calls follow the shape of the dose curve; as a rule, active = well fitted curve in the direction sought with a large enough effect in the repeat runs; inconclusive = weak or mixed curves; inactive = no such curve, though single readings can be large; an effect the other way counts as inactive or inconclusive.

Assays:
[1] = qHTS assay to identify small molecule antagonists of the estrogen related receptor (ERR) signaling pathway - cell viability counter screen (AID 1224818); also: potency is read from the fitted curve at half-maximal effect;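 also: viability measured after 17.5 h of compound exposure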
Outline: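 Quantitative high-throughput viability counter screen in ERR cells. Compounds (DMSO) incubated 17.5 h at 37 C; read-out was CellTiter-Fluor fluorescence.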

[2] = qHTS assay to identify small molecule antagonists of the estrogen related receptor (ERR) signaling pathway (AID 1224819;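 also: luminescence from an ERR-driven luciferase reporter measured with One-Glo reagent; series mostly up to about 46 µM; nearly all actives have a fitted effect of over 50% in size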)
Outline: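 ERR reporter cell line (NTP) plated at 2,000 cells/well, settled 6 h at 37C/5% CO2, then exposed to LOPAC compounds for 18 h at 37C. One-Glo luciferase luminescence read after 30 min at room temperature.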

[3] = qHTS assay to identify small molecule agonists of the estrogen related receptor (ERR) signaling pathway (AID 1224820); also: potency is read from the fitted curve at half-maximal effect
Outline: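 Following a 6 h settling period, 2,000 ERR cells per well receive DMSO-dissolved compounds by pin tool and incubate 18 h at 37 C; agonist activity is scored from One-Glo luminescence read 30 min post-addition.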

[4] = test system: estrogen-related receptor alpha (ERRalpha) with PGC-1alpha coactivator, human; experiment: qHTS assay to identify small molecule antagonists of the estrogen related receptor signaling pathway with the pleiotropic PPARgamma coactivator (PGC) (AID 1224821; calls by dose curve;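 also: series mostly up to about 46 µM; lower luminescence signal means antagonism of PGC/ERR signalling; nearly all actives have a fitted effect of over 50% in size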)
Outline: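 Screening used NTP's PGC/ERR cells, dosed via pin tool with compound in DMSO alongside positive and negative controls. After 18 h at 37 C, One-Glo reagent sat 30 min at room temperature before luminescence detection.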

[5] = qHTS assay to identify small molecule agonists of the estrogen related receptor signaling pathway with the pleiotropic PPARgamma coactivator (PGC) (AID 1224823); also: potency is read from the fitted curve at half-maximal effect
Outline: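 In this quantitative high-throughput screen, an 18 h, 37 C treatment of PGC/ERR cells with compounds in DMSO preceded a One-Glo luminescence read taken after 30 min at room temperature.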

[6] = qHTS assay to identify small molecule antagonists of the estrogen related receptor signaling pathway with the pleiotropic PPARgamma coactivator (PGC) cell viability counter screen (AID 1224822; also: series mostly up to about 46 µM)
Outline: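 Cytotoxicity in the PGC/ERR cell line is assessed with CellTiter-Fluor, read as fluorescence intensity 30 min after reagent addition, following 17.5 h compound treatment at 37 C.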

[7] = qHTS assay to identify small molecule agonists of the RXR signaling pathway - cell viability counter screen (AID 1159529); also: nearly all actives have a fitted effect of over 50% in size; also: potency is read from the fitted curve at half-maximal effect
Outline: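 Tox21 10K compounds were tested for cytotoxicity against GeneBLAzer RXR-alpha HEK 293T cells grown in 2% charcoal-stripped FBS. Exposure lasted 16 hr at 37 C, 5% CO2; viability read by CellTiter-Glo luminescence.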

[8] = qHTS assay to identify small molecule antagonists of the retinoid acid receptor (RAR) signaling pathway - cell viability counter screen (AID 1159551); also: nearly all actives have a fitted effect of over 35% in size; also: potency is read from the fitted curve at half-maximal effect
Outline: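 ATP-based viability, C3RL4 cells, 6 h at 37 C with 1 uM final retinol co-added after compound; luminescence read 30 min post CellTiter-Glo, RT.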

[9] = qHTS assay to identify small molecule antagonists of the retinoic acid receptor (RAR) signaling pathway (AID 1159552; also: nearly all actives have a fitted effect of over 50% in size; also: potency is read from the fitted curve at half-maximal effect)
Outline: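 Overnight-plated C3RL4 reporter cells get compound, then retinol to 1 uM final; plates sit 6 hr at 37 C, 5% CO2. A luciferase reagent is added and light output recorded after 30 min at room temperature.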

[10] = qHTS assay to identify small molecule antagonists of the estrogen related receptor (ERR) signaling pathway from Tox21 library - cell viability counter screen (AID 1224834); also: nearly all actives have a fitted effect of over 30% in size; also: potency is read from the fitted curve at half-maximal effect
Outline: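 Compounds in DMSO were pinned onto ERR cells that had been incubated for 6 h, and the plates were held at 37 C for 17.5 h. CellTiter-Fluor reagent was then added and fluorescence was measured after 30 min.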

[11] = qHTS assay to identify small molecule agonists of the constitutive androstane receptor (CAR) signaling pathway - cell viability counter screen (AID 1224836); also: nearly all actives have a fitted effect of over 45% in size; also: potency is read from the fitted curve at half-maximal effect
Outline: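 Fluorescence from CellTiter-Fluor indicates live cells after 23 h exposure. The human hepatoma line expresses hCAR and a CYP2B6-2.2kb reporter. Incubation medium contains 0.75 uM PK11195 (final).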

[12] = qHTS assay to identify small molecule antagonists of the constitutive androstane receptor (CAR) signaling pathway - cell viability counter screen (AID 1224837); also: nearly all actives have a fitted effect of over 45% in size; also: potency is read from the fitted curve at half-maximal effect
Outline: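 Cells are seeded, rested 4 hr at 37 C/5% CO2, dosed with compound (15-point series) and 50 nM CITCO, incubated a further 23 hr, and then CellTiter-Fluor reagent is added before fluorescence is read. The line is HepG2 with stable hCAR and CYP2B6-2.2kb.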

[13] = biological target: Nuclear receptor subfamily 1 group I member 3 (Homo sapiens) (UniProt Q14994); experiment: qHTS assay to identify small molecule antagonists of the constitutive androstane receptor (CAR) signaling pathway (AID 1224838);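 also: HepG2 cells stably expressing hCAR with CYP2B6 luciferase reporter stimulated by CITCO; nearly all actives have a fitted effect of over 40% in size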; also: potency is read from the fitted curve at half-maximal effect
Sequence of Nuclear receptor subfamily 1 group I member 3 (Homo sapiens) (Q14994 whole entry, looked up): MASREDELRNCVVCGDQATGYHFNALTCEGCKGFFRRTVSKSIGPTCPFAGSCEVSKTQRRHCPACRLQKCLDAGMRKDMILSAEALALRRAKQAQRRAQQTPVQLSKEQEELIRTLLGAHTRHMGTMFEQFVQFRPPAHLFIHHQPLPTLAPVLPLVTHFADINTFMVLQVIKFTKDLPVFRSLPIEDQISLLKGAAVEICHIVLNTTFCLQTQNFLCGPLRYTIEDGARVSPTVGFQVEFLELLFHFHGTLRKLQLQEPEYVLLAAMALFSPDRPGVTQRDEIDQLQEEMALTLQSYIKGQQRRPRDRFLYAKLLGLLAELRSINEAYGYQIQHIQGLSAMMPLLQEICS
Outline: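 Luminescence from a CYP2B6-2.2kb promoter reporter in hCAR-expressing HepG2 cells reflects CAR signaling. Cells received compounds at 15 concentrations and 50 nM CITCO (final), then incubated 24 h at 37 C/5% CO2.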

[14] = biological target: Nuclear receptor subfamily 1 group I member 3 (Homo sapiens) (UniProt Q14994); experiment: qHTS assay to identify small molecule agonists of the constitutive androstane receptor (CAR) signaling pathway (AID 1224839); also: nearly all actives have a fitted effect of over 15% in size; also: potency is read from the fitted curve at half-maximal effect
Outline: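 Stable hCAR/CYP2B6-2.2kb HepG2 line in DMEM with 10% FBS; compounds (15 concentrations) and 0.75 uM PK11195 final, 24 h at 37 C/5% CO2, then ONE-Glo luminescence after 30 min.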

[15] = qHTS assay to identify small molecule antagonists of the estrogen related receptor signaling pathway with the pleiotropic PPARgamma coactivator (PGC) from Tox21 10K library - cell viability counter screen (AID 1224840; active = well fitted cell-killing curve with a large enough effect in the repeat runs, not every such curve was filed as active; also: nearly all actives have a fitted effect of over 40% in size)
Outline: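 Cell viability is measured by CellTiter-Fluor fluorescence in PGC/ERR cells that receive compounds after a 6-hour attachment period and are then incubated 17.5 hours at 37 C.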

[16] = biological target: Luciferin 4-monooxygenase (Photinus pyralis) (UniProt P08659); experiment: qHTS assay to identify small molecule inhibitors of firefly luciferase (AID 1224835); also: nearly all actives have a fitted effect of over 25% in size; also: potency is read from the fitted curve at half-maximal effect
Sequence of Luciferin 4-monooxygenase (Photinus pyralis) (P08659 whole entry, looked up): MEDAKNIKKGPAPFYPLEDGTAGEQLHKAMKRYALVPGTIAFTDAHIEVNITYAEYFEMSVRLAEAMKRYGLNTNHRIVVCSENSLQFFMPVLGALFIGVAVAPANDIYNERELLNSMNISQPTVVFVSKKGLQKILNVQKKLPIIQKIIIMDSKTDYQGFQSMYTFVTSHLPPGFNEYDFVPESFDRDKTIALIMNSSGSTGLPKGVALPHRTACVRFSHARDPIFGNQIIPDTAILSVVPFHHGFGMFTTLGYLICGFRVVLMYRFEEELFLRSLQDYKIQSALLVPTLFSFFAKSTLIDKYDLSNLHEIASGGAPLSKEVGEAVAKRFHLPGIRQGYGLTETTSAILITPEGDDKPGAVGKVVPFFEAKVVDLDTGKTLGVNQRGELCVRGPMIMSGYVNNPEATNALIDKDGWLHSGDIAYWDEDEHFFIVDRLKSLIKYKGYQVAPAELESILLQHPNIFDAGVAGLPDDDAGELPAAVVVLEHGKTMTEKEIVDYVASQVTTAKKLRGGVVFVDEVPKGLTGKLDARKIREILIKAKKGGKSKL
Outline: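 Quantitative HTS format; KM concentrations of both substrates. Purified P. pyralis FLuc activity quantified from luminescence images.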

[17] = qHTS assay to identify small molecule antagonists of the estrogen related receptor signaling pathway with the pleiotropic PPARgamma coactivator (PGC) from Tox21 10K library (AID 1224841; call rule not given here; also: potency is read from the fitted curve at half-maximal effect)
Outline: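 Cells stably carrying the PGC/ERR reporter, seeded at 2,000 per well, received pin-transferred compounds 6 h post-plating. Exposure lasted 18 h at 37 C. Signal: One-Glo luminescence.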

[18] = biological target: Thyrotropin receptor (Homo sapiens) (UniProt P16473); experiment: qHTS assay to identify small molecule agonists of the thyroid stimulating hormone receptor (TSHR) signaling pathway (AID 1224843; calls by dose curve; also: nearly all actives have a fitted effect of over 45% in size)
Sequence of Thyrotropin receptor (Homo sapiens) (P16473 whole entry, looked up): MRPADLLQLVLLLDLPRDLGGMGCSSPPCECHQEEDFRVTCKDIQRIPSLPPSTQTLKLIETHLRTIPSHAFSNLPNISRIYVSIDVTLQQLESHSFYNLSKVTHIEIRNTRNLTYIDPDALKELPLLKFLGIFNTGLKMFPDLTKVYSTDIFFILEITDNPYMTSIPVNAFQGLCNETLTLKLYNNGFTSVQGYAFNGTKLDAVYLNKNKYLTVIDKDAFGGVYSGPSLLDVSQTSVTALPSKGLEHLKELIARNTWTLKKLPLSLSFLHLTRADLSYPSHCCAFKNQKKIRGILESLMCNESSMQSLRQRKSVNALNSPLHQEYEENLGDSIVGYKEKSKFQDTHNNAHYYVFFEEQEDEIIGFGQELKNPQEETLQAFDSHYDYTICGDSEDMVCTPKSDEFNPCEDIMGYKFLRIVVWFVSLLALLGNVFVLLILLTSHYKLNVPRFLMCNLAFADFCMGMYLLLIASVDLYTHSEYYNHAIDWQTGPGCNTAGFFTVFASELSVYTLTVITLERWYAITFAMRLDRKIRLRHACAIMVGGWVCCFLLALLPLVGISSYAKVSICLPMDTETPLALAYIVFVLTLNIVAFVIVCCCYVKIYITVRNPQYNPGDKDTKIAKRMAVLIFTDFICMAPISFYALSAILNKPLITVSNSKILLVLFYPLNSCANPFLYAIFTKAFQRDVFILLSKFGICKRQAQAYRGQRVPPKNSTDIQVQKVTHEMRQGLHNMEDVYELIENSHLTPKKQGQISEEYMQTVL
Outline: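 Using 15 concentrations per compound in triplicate, cAMP production was monitored in TSHR-HEK293 cells after 30 min compound incubation at RT; HTRF reagents followed, with fluorescence intensity recorded after 1 h.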

[19] = qHTS assay to identify small molecule agonists of the estrogen related receptor signaling pathway with the pleiotropic PPARgamma coactivator (PGC) from Tox21 10K library (AID 1224842); also: nearly all actives have a fitted effect of over 15% in size
Outline: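 PGC/ERR reporter cells (NTP line) were seeded 2,000 per well, rested 6 h at 37 C/5% CO2, then pin-dosed with compounds in DMSO for 18 h at 37 C; luciferase read by One-Glo luminescence after 30 min at room temperature.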

[20] = qHTS assay to identify small molecule agonists of the retinoic acid receptor (RAR) signaling pathway (AID 1159553)
Outline: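 Quantitative high-throughput format: the Tox21 10K library was tested on C3RL4 RARE-luciferase cells for 6 hr at 37 C and 5% CO2, with luminescence measured after a 30 min room-temperature reagent step.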

Measured: Potency

Nc1ccc(N=Nc2ccccc2)cc1
active: [1] 31.8 µM | [3] 10.1 µM | [5] 14.2 µM
inactive: [2] | [4]

COc1ccc(Cc2nccc3cc(OC)c(OC)cc23)cc1OC
inactive: [1] | [6]

Brc1cccc(-c2ccccc2)c1
inactive: [7] | [8] | [9] | [10] | [11] | [12] | [13] | [14] | [15]

O=[N+]([O-])c1ccc(Cl)c(Cl)c1Cl
inactive: [7] | [8] | [9] | [10] | [16] | [11] | [12] | [13] | [14] | [17] | [18]

O=C1C2(Cl)C3(Cl)C4(Cl)C(Cl)(Cl)C5(Cl)C3(Cl)C1(Cl)C5(Cl)C24Cl (stereo unspecified)
active: [7] 24.1 µM and 41.8 µM | [8] 47.8 µM | [9] 21.3 µM and 29.3 µM | [10] 53.6 µM and 58.5 µM | [11] 60.1 µM | [12] 60.1 µM | [13] 23.9 µM and 52.2 µM | [17] 53.6 µM
inactive: [16] | [14]

CCC1(CC)C(=O)N=C(O)NC1=O
inactive: [7] | [8] | [9] | [10] | [16] | [11] | [12] | [14] | [15]

O=[N+]([O-])C(Br)Br
active: [16] 28.3 µM
not listed: [1] | [2] | [3] | [4] | [5] | [6] | [20]
inactive: all other assays above

CC(C)c1c(CN(C)C(C)Cc2ccccc2)n(C)n(-c2ccccc2)c1=O (stereo unspecified)
active: [14] 13.3 µM
inactive: [7] | [8] | [9] | [20] | [16] | [12] | [15]

Cc1ccc2cc3c(ccc4ccccc43)c3c2c1CC3
inactive: [7] | [8] | [9] | [10] | [11] | [14] | [15] | [18]
active: [16] 11.3 µM | [13] 865 nM

CC(C)C(Nc1ccc(C(F)(F)F)cc1Cl)C(=O)OC(C#N)c1cccc(Oc2ccccc2)c1 (stereo unspecified)
inactive: [7] | [8] | [9] | [10] | [16] | [11] | [12]

COc1ccc2[nH]cc(CCN(C(C)C)C(C)C)c2c1
inactive: [7] | [8] | [9] | [10] | [16] | [11] | [13] | [14] | [15] | [18]

ClCBr
not listed: [1] | [2] | [3] | [4] | [5] | [6] | [17] | [20]
inactive: all other assays above
